In PubChem BioAssay (NCATS):
Results filed as inconclusive are left out. Calls of active or inactive are those of the source. Calls follow the shape of the dose curve; as a rule, active = well fitted cell-killing curve with a large enough effect; inconclusive = small, poorly fitted or top-dose-only effect, or effect the other way; inactive = no such curve, though single readings can be large or run the other way. Peptide text beside a SMILES is read from it.

Experiments:
[1] = Quantitative High-Throughput drug screen in 47 multiple myeloma cell lines against the NCATS MIPE library collection: OPM1_PLB cell viability assay (AID 1918989); also: nearly all actives have a fitted effect of over 40% in size
Summary of the method: (§1)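 Myeloma cells (500/well) treated with MIPE 4.0 compounds for 48 h at 37 °C, 5% CO2. Viability read as ATP via CellTiter-Glo luminescence after 5 min at RT; DMSO-only wells = 100%, media-only = 0% viability.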

[2] = Quantitative High-Throughput drug screen in 47 multiple myeloma cell lines against the NCATS MIPE library collection: U266_ATCC cell viability assay (AID 1919864); also: nearly all actives have a fitted effect of over 35% in size
Summary of the method: as §1

[3] = Quantitative High-Throughput drug screen in 47 multiple myeloma cell lines against the NCATS MIPE library collection: XG6_PLB cell viability assay (AID 1919865); also: nearly all actives have a fitted effect of over 40% in size
Summary of the method: as §1

[4] = Quantitative High-Throughput drug screen in 47 multiple myeloma cell lines against the NCATS MIPE library collection: XG1_PLB cell viability assay (AID 1919866); also: nearly all actives have a fitted effect of over 35% in size
Summary of the method: as §1

[5] = Quantitative High-Throughput drug screen in 47 multiple myeloma cell lines against the NCATS MIPE library collection: VP6_DJ cell viability assay (AID 1919867); also: nearly all actives have a fitted effect of over 40% in size
Summary of the method: as §1

[6] = Quantitative High-Throughput drug screen in 47 multiple myeloma cell lines against the NCATS MIPE library collection: PE2_PLB cell viability assay (AID 1919869); also: nearly all actives have a fitted effect of over 35% in size
Summary of the method: as §1

[7] = Quantitative High-Throughput drug screen in 47 multiple myeloma cell lines against the NCATS MIPE library collection: RPMI8226_ATCC cell viability assay (AID 1919871); also: nearly all actives have a fitted effect of over 30% in size
Summary of the method: as §1

[8] = Quantitative High-Throughput drug screen in 47 multiple myeloma cell lines against the NCATS MIPE library collection: SKMM1_PLB cell viability assay (AID 1919863); conditions: SKMM1 myeloma viability, CellTiter-Glo ATP, 48 h; viability: hits give low values; also: nearly all actives have a fitted effect of over 35% in size; as to viability: series mostly up to about 46 µM
Summary of the method: as §1

[9] = Quantitative High-Throughput drug screen in 47 multiple myeloma cell lines against the NCATS MIPE library collection: PCM6_Riken cell viability assay (AID 1919870); also: nearly all actives have a fitted effect of over 30% in size
Summary of the method: as §1
Potency is read from the fitted curve at half-maximal effect.

COCCCOc1ccnc(CS(=O)c2nc3ccccc3[nH]2)c1C (stereo not drawn)
inactive: Potency [1] | Potency [2] | Potency [4] | Potency [6] | Potency [7]
active: Potency [3] 10.5 µM | Potency [5] 4.69 µM

O=c1cc(N2CCOCC2)oc2c(-c3ccccc3)cccc12
active: Potency [8] 14.8 µM | Potency [2] 18.7 µM

Cc1ccc(S(=O)(=O)NC(=O)NN2CC3CCCC3C2)cc1 (stereo not drawn)
active: Potency [1] 20.9 µM | Potency [3] 20.9 µM | Potency [4] 23.5 µM | Potency [5] 23.5 µM | Potency [9] 20.9 µM | Potency [7] 23.5 µM

COc1c(O)cc2c(c1O)[C@@H]1O[C@H](CO)[C@@H](O)[C@H](O)[C@H]1OC2=O
inactive: Potency [1] | Potency [5] | Potency [6] | Potency [7]

CC(C)c1ccc2c(c1)c(SC(C)(C)C)c(CC(C)(C)C(=O)O)n2Cc1ccc(Cl)cc1
inactive: Potency [1]
active: Potency [2] 20.9 µM | Potency [4] 23.5 µM

Cc1nccn1CC1CCc2c(c3ccccc3n2C)C1=O (stereo not drawn)
inactive: viability [8] 99.5% | Potency [5] | Potency [6] | Potency [7]
active: Potency [1] 18.7 µM

CC(=O)NC[C@H]1CN(c2ccc(N3CCOCC3)c(F)c2)C(=O)O1
inactive: Potency [2] | Potency [3] | Potency [4] | Potency [5] | Potency [6] | Potency [9]
active: Potency [8] 3.72 µM

CCCS(=O)c1ccc2nc(NC(=O)OC)[nH]c2c1 (stereo not drawn)
active: Potency [8] 10.5 µM

COC(=O)[C@H](Cc1ccccc1)NC(=O)[C@@H](N)CC(=O)O (H-Asp-Phe-OMe)
inactive: Potency [1] | Potency [4] | Potency [6]

CCN(CCO)CCCC(C)Nc1ccnc2cc(Cl)ccc12 (stereo not drawn)
inactive: Potency [1] | Potency [2] | Potency [4] | Potency [5] | Potency [9] | Potency [7]

O=C(O)CCNC(=O)c1ccc(N=Nc2ccc(O)c(C(=O)O)c2)cc1
inactive: Potency [1] | Potency [3] | Potency [4] | Potency [5] | Potency [6] | Potency [9]
active: Potency [2] 13.2 µM

CC1(C)C(=O)N(CCN2CCC(C(=O)c3ccc(F)cc3)CC2)c2ccccc21
active: Potency [1] 10.5 µM | Potency [3] 4.69 µM | Potency [4] 14.8 µM | Potency [5] 4.18 µM | Potency [6] 23.5 µM

COc1cc2c(N3CCN(C(=O)Nc4ccc(OC(C)C)cc4)CC3)ncnc2cc1OCCCN1CCCCC1
active: Potency [1] 9.35 µM | Potency [2] 23.5 µM | Potency [3] 18.7 µM | Potency [4] 13.2 µM | Potency [5] 8.33 µM | Potency [6] 16.6 µM

O=c1ccc2ccc(O)c(O)c2o1
inactive: Potency [7]
active: Potency [1] 18.7 µM | Potency [2] 9.35 µM | Potency [4] 4.18 µM | Potency [5] 11.8 µM | Potency [6] 13.2 µM | Potency [9] 13.2 µM

COc1cc(OC)c(C(=O)CCCN2CCCC2)c(OC)c1
inactive: Potency [1] | Potency [2] | Potency [3] | Potency [4] | Potency [6]

Cc1cccc(C)c1OCC(=O)N[C@@H](Cc1ccccc1)[C@@H](O)C[C@H](Cc1ccccc1)NC(=O)[C@H](C(C)C)N1CCCNC1=O
active: Potency [1] 18.7 µM | Potency [4] 20.9 µM
inactive: Potency [2]

C[C@]12CCC(=O)C=C1CC[C@@H]1[C@H]2[C@@H](O)C[C@@]2(C)[C@H]1CC[C@]2(O)C(=O)CO
active: Potency [5] 14.8 µM
inactive: Potency [1] | viability [8] 138% | Potency [6]

O=C(NCC1CCCCN1)c1cc(OCC(F)(F)F)ccc1OCC(F)(F)F (stereo not drawn)
active: Potency [1] 9.35 µM | Potency [3] 3.32 µM | Potency [4] 3.32 µM | Potency [5] 3.72 µM | Potency [6] 9.35 µM | Potency [9] 4.69 µM

CC1(C)CCC(C)(C)c2cc(NC(=O)c3ccc(C(=O)O)cc3)ccc21
active: Potency [8] 14.8 µM | Potency [3] 5.26 µM | Potency [4] 3.72 µM | Potency [5] 18.7 µM | Potency [6] 20.9 µM
inactive: Potency [2]

Cc1cc(=O)c2c(O)c3c(O)cc(=O)c4c3c3c(cc(O)c1c23)C(C)(C)C=4O
active: Potency [8] 5.26 µM | Potency [2] 26.4 µM | Potency [3] 0.743 µM | Potency [4] 1.05 µM | Potency [5] 0.469 µM | Potency [6] 0.296 µM

CNC[C@@H](O)[C@@H](O)[C@H](O)[C@H](O)CO
inactive: Potency [1] | Potency [3] | Potency [4] | Potency [9] | Potency [7]

CCCCC(CC)COC(=O)C(C#N)=C(c1ccccc1)c1ccccc1 (stereo not drawn)
inactive: viability [8] 130% | Potency [4] | Potency [5] | Potency [6] | Potency [9]

CNC[C@H](O)c1ccc(O)c(O)c1
active: Potency [8] 12.1 µM | Potency [2] 38.2 µM | Potency [7] 42.9 µM
inactive: Potency [4]

O=C(c1ccccc1)c1ccc2n1CCC2C(=O)O (stereo not drawn)
inactive: viability [8] 105% | Potency [7]
active: Potency [2] 3.72 µM | Potency [4] 9.35 µM | Potency [5] 9.35 µM | Potency [6] 9.35 µM | Potency [9] 10.5 µM

O=c1c(O)c(-c2cc(O)c(O)c(O)c2)oc2cc(O)cc(O)c12
active: Potency [8] 20.9 µM
inactive: Potency [3] | Potency [4]

Cc1ccc(C)c(OCCCC(C)(C)C(=O)O)c1
inactive: viability [8] 118% | Potency [7]
active: Potency [4] 16.6 µM | Potency [5] 7.43 µM | Potency [9] 8.33 µM

C[C@@H](N)C1CCC(C(=O)Nc2ccncc2)CC1 (stereo partly drawn)
inactive: viability [8] 141%
active: Potency [3] 5.9 µM | Potency [4] 9.35 µM | Potency [6] 16.6 µM | Potency [9] 14.8 µM
